HIV RNase H inh-1: blocks HIV-1 RNase H cleavage of RNA/DNA duplex. RT-RNase H RNA/DNA duplex cleavage, fluorescence. 65,000 compounds, 1.9% hits. inhibition, % at 10 µM. AID 565; in the data active = inhibition above about 50%
HIV RNase H inh-2: confirmation of HIV-1 reverse transcriptase RNase H inhibitors. shares compounds with HIV RNase H inh-1. Recombinant RT RNase H, fluorescent RNA/DNA duplex cleavage. inhibition, % at 10 µM. 1,000 compounds, 39% hits. AID 651; in the data active = inhibition above about 48%; inconclusive = no clear call, values can overlap the other calls
Large screens that a line does not name were inactive (follow-up assays come after a bar, where shown). This excerpt belongs to a sample that is enriched for hits.

Cc1ccccc1NC(=O)c1c(O)c2cccc3c2n(c1=O)CCC3	none
CCOc1ccc(C(=O)C2CCN(CC(=O)Nc3ccccc3N3CCOCC3)CC2)cc1	none
CC(C)Cn1c2c(c(O)c(C(=O)Nc3nccs3)c1=O)CCCC2	none
CCC(Oc1ccc2c(c1)C(=O)CC(C)(C)O2)C(=O)NCCN1CCCCCC1 (stereo unspecified)	none
C=CCn1c(Cc2cccs2)nnc1SCC(=O)Nc1cccc(OC)c1	HIV RNase H inh-1 73 | HIV RNase H inh-2 inactive
CCOc1cc(C2CC(=O)Nc3cc(C)c(C)cc32)ccc1O (stereo unspecified)	none
Cn1c(NC(=O)c2cc(Br)ccc2Cl)cc(=O)n(C)c1=O	none
COC(=O)c1ccc2c(=O)n(Cc3ccco3)c(SCC(=O)Nc3ccccc3Cl)nc2c1	HIV RNase H inh-1 86 | HIV RNase H inh-2 67
O=C(CSc1ccc(Cl)cc1)N1CCOCC1	none
CCC(Oc1ccccc1)C(=O)N1CC(C)CC(C)C1 (stereo unspecified)	none
CCOc1ccccc1N1CCN(Cc2cccc(OC)c2OC)CC1	none
Cc1ccc(-n2c(=O)[nH]c3c(C(N)=O)nc(CC(C)C)nc32)cc1	none
Cc1cc(C)c(S(=O)(=O)Nc2ccc(OCC(=O)O)cc2)c(C)c1	none
Cc1cccnc1NC(=O)c1c(O)c2cccc3c2n(c1=O)CCC3	none
C=CCn1c(-c2cc(OC)c(OC)c(OC)c2)n[nH]c1=S	none
O=C(NCc1cccs1)c1ccccc1C(=O)NCc1cccs1	none
O=c1c2c3nc4ccccc4nc3n(CCN3CCOCC3)c2ncn1CCN1CCOCC1	none
COc1ccc(OC)c(N2C(=O)C(Cl)=C(N3CCOCC3)C2=O)c1	none
NC(=O)c1c(NC(=O)CN2CCCC2)sc2c1CCCC2	none
CCC(=O)N1CCN(c2ccc(Cl)cc2NC(=O)c2ccc(Br)o2)CC1	none
O=C(CN(Cc1ccc(F)cc1)C(=O)Cn1nnc2ccccc21)NCC1CCCO1 (stereo unspecified)	none
Cc1csc(NC(=O)c2c(O)c3c(n(CC(C)C)c2=O)CCCC3)n1	HIV RNase H inh-1 64 | HIV RNase H inh-2 inconclusive
CCCCCn1c(N2CCC(C(N)=O)CC2)nc2c1c(=O)[nH]c(=O)n2C	none
CC(=O)Nc1nc(SCCCc2ccccc2)n[nH]1	none
COC(=O)c1cc(N2C(=O)C3C(C2=O)C2(C)C=CC3(C)O2)ccc1Cl (stereo unspecified)	none
C=CCn1c(=O)c2ccccc2n2c(SCc3nnc(-c4ccccc4Br)o3)nnc12	none
CCCC(C(=O)NCc1ccco1)N(C(=O)CNS(=O)(=O)c1ccccc1)c1ccccc1OC (stereo unspecified)	none
O=C1NC(Cc2c[nH]c3ccccc23)C(=O)N1CCOc1ccccc1 (stereo unspecified)	none
COc1cc(-c2nnc3sc(-c4cccnc4)nn23)cc(OC)c1OC	HIV RNase H inh-1 76.2 | HIV RNase H inh-2 93.4
CCCn1c(=O)c2ccccc2n2c(SCc3cc(=O)n4ccsc4n3)nnc12	none
Clc1ccc(-c2nn3c(-c4ccncc4)nnc3s2)c(Cl)c1	none
Cc1ccc(-c2cc(C(=O)Nc3cc(C)ccc3C)[nH]n2)c(O)c1	none
O=C(OCCCCN1C(=O)c2ccccc2C1=O)c1n[nH]c2ccccc12	none
COc1ccc(OC)c(CCNC(=O)Cn2sc3nc(C)cc(C)c3c2=O)c1	HIV RNase H inh-1 97 | HIV RNase H inh-2 57
COc1ccc(Cl)cc1NC(=O)C1CSC(c2ccncc2)=N1 (stereo unspecified)	none
CC(C)n1c(SCC(=O)c2ccc3c(c2)OCCO3)nc2c1c(=O)n(C)c(=O)n2C	none
Cc1cc(C(=O)N2CCOCC2)n(-c2ccccc2)n1	none
CCn1c(=O)cc(OCC(=O)Nc2ccc(Cl)cn2)c2ccccc21	none
Nc1c(C(=O)N2CCCCC2)sc(=S)n1-c1ccccc1	HIV RNase H inh-1 97 | HIV RNase H inh-2 77
CCN1CCc2c(sc(N)c2C#N)C1	none
CCn1c(SCC(=O)N2CCN(c3ccccc3F)CC2)nnc1-c1ccoc1C	none
C=C(C)n1c(=O)[nH]c2ccccc21	none
COc1cccc(C(=O)N2CCN(S(=O)(=O)Cc3ccccc3)CC2)c1OC	none
CS/C(=N\S(=O)(=O)c1cccs1)NC(=O)CSc1nc2ccccc2s1	HIV RNase H inh-1 73 | HIV RNase H inh-2 inactive
CCOC(=O)c1ccc(NS(=O)(=O)c2cccc3nsnc23)cc1	none
O=c1n(-c2ccccc2)c(=O)n(Cc2ccccn2)n1Cc1ccccn1	none
C=CCn1c(SCc2cc(=O)n3ccsc3n2)nnc1C1CCCCC1	HIV RNase H inh-1 66.8 | HIV RNase H inh-2 inactive
CC1(C)CC(=O)c2cc(OCC(=O)NCCCN3CCN(c4ccc(F)cc4)CC3)ccc2O1	none
C=CCn1c(=O)[nH]c2cc(C(=O)N3CCN(c4ccc(C(C)=O)cc4)CC3)ccc2c1=O	none
CC(C)(O)C#Cc1ccc(C(=O)NCc2cccs2)s1	HIV RNase H inh-1 65 | HIV RNase H inh-2 inactive
Cn1c(Cc2cccs2)nnc1SC/C=C/c1ccccc1	none
COc1ccc(N2C(=O)C(Cl)=C(N3CCCC3)C2=O)cc1	HIV RNase H inh-1 52 | HIV RNase H inh-2 inactive

High-throughput results: PubChem BioAssay, University of Pittsburgh Molecular Library Screening Center
